Source: PubChem BioAssay (EPA / NIEHS)
Activity calls are given as the source filed them. The calls were made as follows: active = hit-call score of the fitted dose curve at least 0.9, where 1 is the maximum; inactive = score below 0.9.

Assays:
Details in all cases: mRNA level, 48 h; actives raise or lower the signal
[1] = read-out: Bcl-2 (BID) gene, BID (gene 637); test: LTEA_HepaRG_BID: Life Technologies and Expression Analysis (LTEA) Assay for Bcl-2 (BID) gene using HepaRG (AID 2283476)
How it was run: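 Differentiated HepaRG cells in serum-free induction medium were exposed in duplicate for 48 h to eight half-log concentrations up to 100 uM in 0.5% DMSO. BID mRNA was quantified by qRT-PCR, normalized to ACTB, GAPDH and POLR2A.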

Caspase-3 (Homo sapiens) = Caspase-3 (Homo sapiens) (UniProt P42574); test: LTEA_HepaRG_CASP3: Life Technologies and Expression Analysis (LTEA) Assay for cysteine-aspartic acid protease (CASP3) using HepaRG (AID 2283477)
How it was run: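 Transcript-level assay: CASP3 mRNA in human HepaRG after 48 h treatment, eight half-log concentrations from 100 uM in 0.5% DMSO, quantified by qRT-PCR.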

[2] = read-out: Cytochrome P450 (CYP24A1), CYP24A1 (gene 1591); test: LTEA_HepaRG_CYP24A1: Life Technologies and Expression Analysis (LTEA) Assay for Cytochrome P450 (CYP24A1) using HepaRG (AID 2283478)
How it was run: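 Gene expression of CYP24A1 by TaqMan qRT-PCR in HepaRG after 48 h treatment, highest concentration 100 uM; activity fitted in both directions relative to DMSO vehicle.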

[3] = read-out: Cytochrome P450 (CYP1A2), CYP1A2 (gene 1544); test: LTEA_HepaRG_CYP1A2: Life Technologies and Expression Analysis (LTEA) Assay for Cytochrome P450 (CYP1A2) using HepaRG (AID 2283479);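 as to AC50: TaqMan qRT-PCR transcript level normalized to ACTB GAPDH and POLR2A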
How it was run: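 In duplicate wells, HepaRG cultures maintained in 0.5% DMSO were treated 48 h across an 8-point, half-log series topping at 100 uM; phenobarbital (1 mM) served as induction control. Expression was read by qRT-PCR.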

[4] = read-out: cysteine-aspartic acid protease (CASP8), CASP8 (gene 841); test: LTEA_HepaRG_CASP8: Life Technologies and Expression Analysis (LTEA) Assay for cysteine-aspartic acid protease (CASP8) using HepaRG (AID 2283480)
How it was run: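 Differentiated HepaRG cells in serum-free induction medium, 48 h exposure, eight-point half-log series from 100 uM in 0.5% DMSO, duplicates. CASP8 mRNA by qRT-PCR, normalized to ACTB, GAPDH, POLR2A; bidirectional fit versus DMSO.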

[5] = read-out: Cytochrome P450 (CYP2B6), CYP2B6 (gene 1555); test: LTEA_HepaRG_CYP2B6: Life Technologies and Expression Analysis (LTEA) Assay for Cytochrome P450 (CYP2B6) using HepaRG (AID 2283481)
How it was run: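 Human HepaRG, 48 h dosing, 0.5% DMSO vehicle, top dose 100 uM. CYP2B6 transcript by qRT-PCR, housekeeping-normalized, bidirectional curve fit.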

[6] = read-out: Cytochrome P450 2C19 (Homo sapiens) (UniProt P33261); test: LTEA_HepaRG_CYP2C19: Life Technologies and Expression Analysis (LTEA) Assay for CYP2C19 using HepaRG (AID 2283482)
How it was run: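 Endpoint: CYP2C19 mRNA change, bidirectional fit vs 0.5% DMSO. Cells: HepaRG, 48 h exposure, eight-point series topping at 100 uM. Quantitation: qRT-PCR normalized to ACTB, GAPDH, POLR2A.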

CYP2C8 (gene 1558) = test: LTEA_HepaRG_CYP2C8: Life Technologies and Expression Analysis (LTEA) Assay for CYP2C8 using HepaRG (AID 2283483)
How it was run: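 Differentiated HepaRG cells in serum-free induction medium exposed 48 h in duplicate to 8 half-log concentrations from 100 uM in 0.5% DMSO. CYP2C8 mRNA by qRT-PCR normalized to ACTB, GAPDH, POLR2A; bidirectional fit versus DMSO.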

CYP2C9 (gene 1559) = test: LTEA_HepaRG_CYP2C9: Life Technologies and Expression Analysis (LTEA) Assay for CYP2C9 using HepaRG (AID 2283484)
How it was run: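 Differentiated human HepaRG cells in serum-free induction medium were exposed 48 h to chemicals in 8-point half-log series from 100 uM (0.5% DMSO), in duplicate. CYP2C9 mRNA was measured by qRT-PCR, normalized to ACTB/GAPDH/POLR2A, with bidirectional fitting versus DMSO.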

CYP2E1 (gene 1571) = test: LTEA_HepaRG_CYP2E1: Life Technologies and Expression Analysis (LTEA) Assay for CYP2E1 using HepaRG (AID 2283485)
How it was run: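 HepaRG cells in serum-free induction medium exposed 48 h to test chemicals, 8 half-log concentrations up to 100 uM in 0.5% DMSO, duplicate. CYP2E1 mRNA by qRT-PCR, normalized to ACTB, GAPDH, POLR2A; bidirectional fit versus DMSO.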

Caspase-3 (Homo sapiens), sequence (P42574 whole entry, looked up): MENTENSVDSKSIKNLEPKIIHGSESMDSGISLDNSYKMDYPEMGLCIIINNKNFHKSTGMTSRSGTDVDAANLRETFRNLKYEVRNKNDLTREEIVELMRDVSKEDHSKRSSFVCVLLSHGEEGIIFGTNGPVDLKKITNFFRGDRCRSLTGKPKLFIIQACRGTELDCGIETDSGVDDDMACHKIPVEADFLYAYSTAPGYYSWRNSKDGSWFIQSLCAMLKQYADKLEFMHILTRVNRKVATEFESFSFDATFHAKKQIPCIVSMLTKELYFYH
Cytochrome P450 2C19 (Homo sapiens), sequence (P33261 whole entry, looked up): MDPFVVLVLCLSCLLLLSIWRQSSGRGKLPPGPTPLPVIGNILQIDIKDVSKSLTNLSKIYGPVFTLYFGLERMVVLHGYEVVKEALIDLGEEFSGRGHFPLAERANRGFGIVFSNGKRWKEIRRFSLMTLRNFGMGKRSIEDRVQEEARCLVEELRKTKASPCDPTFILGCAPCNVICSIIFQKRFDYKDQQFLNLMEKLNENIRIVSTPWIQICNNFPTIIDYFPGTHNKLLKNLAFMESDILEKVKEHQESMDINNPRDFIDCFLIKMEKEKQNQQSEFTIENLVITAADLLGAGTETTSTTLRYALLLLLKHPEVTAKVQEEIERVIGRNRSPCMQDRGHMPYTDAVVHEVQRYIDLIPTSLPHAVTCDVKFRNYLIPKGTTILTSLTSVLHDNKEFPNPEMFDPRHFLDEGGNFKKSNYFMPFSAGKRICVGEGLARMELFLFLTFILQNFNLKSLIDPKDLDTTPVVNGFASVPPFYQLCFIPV

CCC(C)c1ccc(O)cc1 (centres undefined)
outcome [1]: inactive
outcome (Caspase-3 (Homo sapiens)): inactive
outcome [2]: inactive
outcome [3]: inactive
outcome [4]: inactive
outcome [5]: inactive
outcome [6]: inactive
outcome (CYP2C8 (gene 1558)): inactive
outcome (CYP2C9 (gene 1559)): inactive
outcome (CYP2E1 (gene 1571)): inactive

Cc1ccc(N)c(N)c1
outcome [1]: inactive
outcome (Caspase-3 (Homo sapiens)): inactive
outcome [2]: inactive
AC50 [3]: 38.3 µM (active)
outcome [4]: inactive
AC50 [5]: 50 µM (active)
outcome [6]: inactive
outcome (CYP2C8 (gene 1558)): inactive
outcome (CYP2C9 (gene 1559)): inactive
AC50 (CYP2E1 (gene 1571)): 50 µM (active)

Nc1ccc(Cc2ccc(N)cc2)cc1
outcome [1]: inactive
outcome (Caspase-3 (Homo sapiens)): inactive
outcome [2]: inactive
AC50 [3]: 31.3 µM (active)
outcome [4]: inactive
AC50 [5]: 11.5 µM (active)
AC50 [6]: 14.5 µM (active)
outcome (CYP2C8 (gene 1558)): inactive
AC50 (CYP2C9 (gene 1559)): 20 µM (active)
outcome (CYP2E1 (gene 1571)): inactive

ClCCOCCCl
outcome [1]: inactive
outcome (Caspase-3 (Homo sapiens)): inactive
outcome [2]: inactive
outcome [3]: inactive
outcome [4]: inactive
outcome [5]: inactive
outcome [6]: inactive
outcome (CYP2C8 (gene 1558)): inactive
outcome (CYP2C9 (gene 1559)): inactive
outcome (CYP2E1 (gene 1571)): inactive

Oc1ccc2ccc3cccc4ccc1c2c34
outcome [1]: inactive
outcome (Caspase-3 (Homo sapiens)): inactive
outcome [2]: inactive
AC50 [3]: 11.5 µM (active)
outcome [4]: inactive
outcome [5]: inactive
outcome [6]: inactive
outcome (CYP2C8 (gene 1558)): inactive
outcome (CYP2C9 (gene 1559)): inactive
AC50 (CYP2E1 (gene 1571)): 50 µM (active)

Nc1cc(Cl)cc(C(=O)O)c1Cl
outcome [1]: inactive
outcome (Caspase-3 (Homo sapiens)): inactive
outcome [2]: inactive
AC50 [3]: 50 µM (active)
outcome [4]: inactive
outcome [5]: inactive
outcome [6]: inactive
outcome (CYP2C8 (gene 1558)): inactive
outcome (CYP2C9 (gene 1559)): inactive
outcome (CYP2E1 (gene 1571)): inactive

ClC1=C(Cl)C2(Cl)C3C(Cl)C=CC3C1(Cl)C2(Cl)Cl (centres undefined)
outcome [1]: inactive
outcome (Caspase-3 (Homo sapiens)): inactive
outcome [2]: inactive
outcome [3]: inactive
outcome [4]: inactive
AC50 [5]: 0.67 µM (active)
AC50 [6]: 2.22 µM (active)
outcome (CYP2C8 (gene 1558)): inactive
outcome (CYP2C9 (gene 1559)): inactive
AC50 (CYP2E1 (gene 1571)): 7.54 µM (active)

O=[N+]([O-])c1ccc(Oc2ccc(Cl)cc2Cl)cc1
outcome [1]: inactive
outcome (Caspase-3 (Homo sapiens)): inactive
outcome [2]: inactive
AC50 [3]: 27.2 µM (active)
outcome [4]: inactive
AC50 [5]: 12.8 µM (active)
AC50 [6]: 12.4 µM (active)
outcome (CYP2C8 (gene 1558)): inactive
outcome (CYP2C9 (gene 1559)): inactive
AC50 (CYP2E1 (gene 1571)): 58 µM (active)

OCCOCCO
outcome [1]: inactive
outcome (Caspase-3 (Homo sapiens)): inactive
outcome [2]: inactive
outcome [3]: inactive
outcome [4]: inactive
AC50 [5]: 0.128 µM (active)
outcome [6]: inactive
outcome (CYP2C8 (gene 1558)): inactive
outcome (CYP2C9 (gene 1559)): inactive
outcome (CYP2E1 (gene 1571)): inactive

[As]#[In]
outcome [1]: inactive
outcome (Caspase-3 (Homo sapiens)): inactive
outcome [2]: inactive
outcome [3]: inactive
outcome [4]: inactive
AC50 [5]: 39 µM (active)
outcome [6]: inactive
outcome (CYP2C8 (gene 1558)): inactive
outcome (CYP2C9 (gene 1559)): inactive

CC(O)CCO (centres undefined)
outcome [1]: inactive
outcome (Caspase-3 (Homo sapiens)): inactive
outcome [2]: inactive
outcome [3]: inactive
outcome [4]: inactive
outcome [5]: inactive
outcome [6]: inactive
outcome (CYP2C8 (gene 1558)): inactive
outcome (CYP2C9 (gene 1559)): inactive
outcome (CYP2E1 (gene 1571)): inactive

O=[N+]([O-])C(Br)(CO)CO
outcome [1]: inactive
outcome (Caspase-3 (Homo sapiens)): inactive
outcome [2]: inactive
outcome [3]: inactive
outcome [4]: inactive
outcome [5]: inactive
outcome [6]: inactive
outcome (CYP2C8 (gene 1558)): inactive
outcome (CYP2C9 (gene 1559)): inactive
outcome (CYP2E1 (gene 1571)): inactive

CS(=O)(=O)NC(=O)c1cc(Oc2ccc(C(F)(F)F)cc2Cl)ccc1[N+](=O)[O-]
outcome [1]: inactive
outcome (Caspase-3 (Homo sapiens)): inactive
outcome [2]: inactive
outcome [3]: inactive
outcome [4]: inactive
AC50 [5]: 3.63 µM (active)
AC50 [6]: 1.52 µM (active)
AC50 (CYP2C8 (gene 1558)): 1.76 µM (active)
outcome (CYP2C9 (gene 1559)): inactive
AC50 (CYP2E1 (gene 1571)): 9.92 µM (active)

CN(C)c1ccc(C(=O)c2ccc(N(C)C)cc2)cc1
outcome [1]: inactive
outcome (Caspase-3 (Homo sapiens)): inactive
outcome [2]: inactive
AC50 [3]: 12.1 µM (active)
outcome [4]: inactive
AC50 [5]: 12.2 µM (active)
outcome [6]: inactive
outcome (CYP2C8 (gene 1558)): inactive
outcome (CYP2C9 (gene 1559)): inactive
AC50 (CYP2E1 (gene 1571)): 50 µM (active)

c1ccc2c(c1)oc1ccccc12
outcome [1]: inactive
outcome (Caspase-3 (Homo sapiens)): inactive
outcome [2]: inactive
AC50 [3]: 50 µM (active)
outcome [4]: inactive
AC50 [5]: 0.0679 µM (active)
outcome [6]: inactive
outcome (CYP2C8 (gene 1558)): inactive
outcome (CYP2C9 (gene 1559)): inactive
outcome (CYP2E1 (gene 1571)): inactive

Nc1ccc(Oc2ccc(N)cc2)cc1
outcome [1]: inactive
outcome (Caspase-3 (Homo sapiens)): inactive
outcome [2]: inactive
AC50 [3]: 40.7 µM (active)
outcome [4]: inactive
AC50 [5]: 67 µM (active)
outcome [6]: inactive
outcome (CYP2C8 (gene 1558)): inactive
outcome (CYP2C9 (gene 1559)): inactive
outcome (CYP2E1 (gene 1571)): inactive

CCNS(=O)(=O)C(F)(F)C(F)(F)C(F)(F)C(F)(F)C(F)(F)C(F)(F)C(F)(F)C(F)(F)F
outcome [1]: inactive
outcome (Caspase-3 (Homo sapiens)): inactive
outcome [2]: inactive
outcome [3]: inactive
outcome [4]: inactive
outcome [5]: inactive
outcome [6]: inactive
outcome (CYP2C8 (gene 1558)): inactive
outcome (CYP2C9 (gene 1559)): inactive
AC50 (CYP2E1 (gene 1571)): 48.2 µM (active)

CCCCCCCCn1sccc1=O
outcome [1]: inactive
outcome (Caspase-3 (Homo sapiens)): inactive
outcome [2]: inactive
outcome [3]: inactive
outcome [4]: inactive
AC50 [5]: 87 µM (active)
AC50 [6]: 81.8 µM (active)
AC50 (CYP2C8 (gene 1558)): 85.9 µM (active)
AC50 (CYP2C9 (gene 1559)): 85.3 µM (active)
AC50 (CYP2E1 (gene 1571)): 84.2 µM (active)

ClC1=C(Cl)[C@]2(Cl)[C@H]3[C@H]([C@@H]4C=C[C@H]3C4)[C@@]1(Cl)C2(Cl)Cl
outcome [1]: inactive
outcome (Caspase-3 (Homo sapiens)): inactive
outcome [2]: inactive
outcome [3]: inactive
outcome [4]: inactive
AC50 [5]: 2.2 µM (active)
AC50 [6]: 3.63 µM (active)
AC50 (CYP2C8 (gene 1558)): 1.45 µM (active)
outcome (CYP2C9 (gene 1559)): inactive
AC50 (CYP2E1 (gene 1571)): 23 µM (active)

Cc1cccc(N)c1N
outcome [1]: inactive
outcome (Caspase-3 (Homo sapiens)): inactive
outcome [2]: inactive
AC50 [3]: 8.42 µM (active)
outcome [4]: inactive
outcome [5]: inactive
outcome [6]: inactive
AC50 (CYP2C8 (gene 1558)): 50 µM (active)
AC50 (CYP2C9 (gene 1559)): 50 µM (active)
AC50 (CYP2E1 (gene 1571)): 58.1 µM (active)
